Assay results as given in the supplement of paper PMC10498489.
About 330 (14%) of roughly 2,300 compounds showed activity. These entries were drawn from the full list. A number with no mark means an inactive call.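 How the source made its calls: active = median modified Z-score above 1.96; inactive = 1.96 or below.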

The compounds below were run on HepG2 Srxn1-GFP reporter cells (+30 nM CDDO-Me) (assay: Srxn1-GFP intensity median modified Z-score relative to plate median; higher = stronger NRF2 / oxidative stress reporter activation, active = hit call of the paper). Settings: 10 µM; exposure time: 24h.
Outline: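 Each value is the replicate median of a per-plate modified Z-score for GFP intensity in HepG2 Srxn1-GFP BAC reporter cells. The cells (20,000 per well, 96-well plates, three replicate plates) received compound at 10 μM together with an NRF2 activator at 30 nM for 24 h, in ≤0.1% DMSO. Cytoplasmic GFP was quantified per cell from confocal images of formaldehyde-fixed, Hoechst-stained cells, leaving out images with fewer than 100 cells, and scaling used 1.4826 × median absolute deviation.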

Row | SMILES | Srxn1-GFP intensity median modified Z-score
1 | O=C(O)c1ccccc1Nc1ccccc1 [euspeclibcmpd1737] | -0.16
2 | CC(=O)OC1CC2C(C)(C)C(O)CCC2(C)C2CCC3(C)C(=CC(=O)OC3c3ccoc3)C12C (stereo unspecified) [euspeclibcmpd1952] | 0.595
3 | CCOC(=O)C(CCc1ccccc1)NC(C)C(=O)N1C(C(=O)O)CC2CCCCC21 (stereo unspecified) [euspeclibcmpd732] | 9.5 (active)
4 | CCOC(=O)C(CCc1ccccc1)NC(C)C(=O)N1CCCC1C(=O)O (stereo unspecified) [euspeclibcmpd421] | 0.166
5 | NC(=O)c1cc[n+](C=C2CSC3C(NC(=O)Cc4cccs4)C(=O)N3C2C(=O)O)cc1 (stereo not drawn) [euspeclibcmpd1236] | -0.488
6 | CON=C1CN(c2nc3c(cc2F)c(=O)c(C(=O)O)cn3C2CC2)CC1CN (stereo not drawn) [euspeclibcmpd871] | -0.00523
7 | COc1cc2c(cc1OC)-c1cc3ccc(OC)c(OC)c3c[n+]1CC2 [euspeclibcmpd2350] | 0.574
8 | COc1cc(C(=O)OCCCN2CCCN(CCCOC(=O)c3cc(OC)c(OC)c(OC)c3)CC2)cc(OC)c1OC [euspeclibcmpd1946] | 6.07 (active)
9 | O=c1c(O)cccc2cc(O)c(O)c(O)c12 [euspeclibcmpd1723] | -0.877
10 | COc1ccc(-c2coc3cc(OC)ccc3c2=O)cc1 [euspeclibcmpd2413] | -0.165
11 | CCC[C@@H]1CC(C(=O)N[C@@H]([C@@H]2O[C@H](SC)[C@H](O)[C@@H](O)[C@H]2O)[C@H](C)Cl)N(C)C1 (stereo partly specified) [euspeclibcmpd68] | -0.322
12 | Cc1c(C(=O)O)c(O)cc2c(O)c3c(O)c(O)c(C4O[C@H](CO)[C@@H](O)[C@H](O)C4=O)c(O)c3c(O)c12 (stereo partly specified) [euspeclibcmpd1436] | -0.693
13 | CCCCNc1ccc(C(=O)OCCN(C)C)cc1 [euspeclibcmpd287] | -0.0522
14 | O=C(Oc1ccccc1C(=O)O)c1ccccc1O [euspeclibcmpd2] | -0.023
15 | O=c1[nH]cnc2[nH]ncc12 [euspeclibcmpd15] | 0.378
16 | O=C(O)CCCCCCCC(O)C(O)CCCCCCO (stereo unspecified) [euspeclibcmpd1577] | -0.245
17 | COc1ccc(C(=O)/C=C/c2cccc(Cl)c2)cc1 | 0.75
18 | Cn1c(=O)c2nc(Br)[nH]c2n(C)c1=O [euspeclibcmpd2124] | -0.455
19 | CCCCCCCC/C=C/CCCCCCCCOP(=O)(O)OCC[N+](C)(C)C [euspeclibcmpd1773] | 1.28
20 | O=C(Nc1cc(Cl)cc(Cl)c1O)c1c(O)c(Cl)cc(Cl)c1Cl [euspeclibcmpd2236] | 4.91 (active)
21 | O=C(O)CCC(=O)OC[C@@H](NC(=O)C(Cl)Cl)[C@H](O)c1ccc([N+](=O)[O-])cc1 [euspeclibcmpd2230] | -0.0902

Row | SMILES | Srxn1-GFP intensity median modified Z-score
22 | CC(C=Cc1c(C)c(O)c2ccccc2c1O)=CCC[C@H](C)CCC[C@H](C)CCCC(C)C [euspeclibcmpd621] | -0.697
23 | Cc1[nH]c(=O)c(C#N)cc1-c1ccncc1 [euspeclibcmpd1241] | 2.87 (active)
24 | CO[C@H]1CC(O[C@@H]2/C(C)=C/C[C@@H]3C[C@@H](C[C@]4(C=C[C@H](C)[C@@H](C5CCCCC5)O4)O3)OC(=O)C3=CC(C)[C@@H](O)[C@H]4OC/C(=C\C=C\[C@@H]2C)[C@@]34O)O[C@@H](C)C1O[C@H]1C[C@H](OC)[C@@H](O)[C@H](C)O1 (stereo partly specified) [euspeclibcmpd131] | 8.87 (active)
25 | CC12CCC(=O)N1C(C(=O)NCCCNS(C)(=O)=O)CS2 (stereo unspecified) | 2.02 (active)
26 | c1ccc(C(c2ccccc2)(c2ccccc2)n2ccnc2)cc1 | 1.95
27 | CC(CCC(=O)O)C1CCC2C3CCC4CC(O)CCC4(C)C3CC(=O)C12C (stereo unspecified) | 0.291
28 | O=c1oc2ccccc2cc1O [euspeclibcmpd2250] | -0.381
29 | COC(=O)c1cc(-c2ccccc2)nc2ccccc12 | 1.89
30 | O=C(O)/C=C/C=C/c1ccc2c(c1)OCO2 [euspeclibcmpd1736] | -0.462
31 | COc1c2ccoc2nc2c(OC)c(OCC(O)C(C)(C)O)ccc12 (stereo unspecified) [euspeclibcmpd1658] | 26 (active)
32 | CC(C)c1nc(CN(C)C(=O)NC(C(=O)N[C@@H](Cc2ccccc2)C[C@H](O)[C@H](Cc2ccccc2)NC(=O)OCc2cncs2)C(C)C)cs1 (stereo partly specified) [euspeclibcmpd486] | 0.333
33 | CON=C(C(=O)NC1C(=O)N2C(C(=O)O)=C(CSc3nnnn3C)CSC12)c1csc(=N)[nH]1 (stereo unspecified) [euspeclibcmpd505] | -0.115
34 | CC(=O)OCC(OC(C)=O)C(OC(C)=O)C(OC(C)=O)C(OC(C)=O)C(COC(C)=O)OC(C)=O (stereo unspecified) [euspeclibcmpd1364] | -0.434
35 | CC(=O)Oc1ccccc1C(=O)N=c1[nH]cc([N+](=O)[O-])s1 [euspeclibcmpd615] | 2.79 (active)
36 | Cc1cc(C)c2c(=O)c3c(oc2c1)C(=O)N(Cc1ccc(F)cc1)C3c1cccc(O)c1 (stereo unspecified) | 1.43
37 | NC(=O)c1cc[n+](C=C2CSC3C(NC(=O)C(c4ccccc4)S(=O)(=O)O)C(=O)N3C2C(=O)O)cc1 (stereo not drawn) [euspeclibcmpd2133] | -0.143
38 | NC(=O)N1c2ccccc2CC(=O)c2ccccc21 [euspeclibcmpd673] | -0.538
39 | N=c1[nH]c(=O)c2c([nH]1)=NCC(CNc1ccc(C(=O)N[C@H](CCC(=O)O)C(=O)O)cc1)N=2 (stereo partly specified) [euspeclibcmpd1474] | 0.016
40 | COc1ccc(-c2coc3cc(OCC4CC4)ccc3c2=O)cc1 | 1.64
41 | O=c1c2cc(O)c(O)cc2oc2cc(O)c(C3O[C@H](CO)[C@@H](O)[C@H](O)[C@H]3O)c(O)c12 (stereo partly specified) [euspeclibcmpd1520] | -0.904
